According to ChEMBL document CHEMBL4513216, “Probing the Open Global Health Chemical Diversity Library for Multistage-Active Starting Points for Next-Generation Antimalarials” (ACS Infect Dis, 2020):
About 8,600 (12%) of roughly 69,000 compounds showed an effect of 50% or more. Only a selection was taken, and strong results are over-represented in it overall.

Each compound was assayed on Plasmodium berghei (assay: Screen against P. berghei liver stage (PbLuc), transformed with Luciferase, at 10uM). Conditions: tested at 10 uM.
Type: functional, HepG2

SMILES | INHIBITION
O=C(Nc1ncnc2c1CCC2)c1ccc2c(c1)OCO2 | -19.7%
O=C(NC1CC1)c1cc2c(s1)CCN2C(=O)C1CC1 | 51.4%
CN1CCCCC12Cc1ccccc1CN(C(=O)C1CCCC1)C2 (configuration not stated) | 8.49%
c1ccc(CCc2n[nH]c(C3CCOC3)n2)cc1 (configuration not stated) | 21.5%
Fc1ccc([C@@H]2COC[C@H]2NCc2cccc(F)c2)cc1 | 20.2%
Cc1nc(CCCNC(=O)Nc2cc(F)cc(F)c2)n[nH]1 | 55.5%
O=C(NCc1ccco1)c1[nH]nc2c1CS(=O)(=O)CC2 | 48.2%
Cc1ccc(F)c(S(=O)(=O)NCc2cccc(C(=O)N3CCCC3)c2)c1 | 17.5%
Cc1noc([C@@]23CCO[C@@H]2CCN(C(=O)c2cc(C)on2)C3)n1 | 61.9%
CC(C)(C)n1ncc(NCC(O)c2ccccc2)c(Cl)c1=O (configuration not stated) | 77.7%
CSCc1nc(CCNC(=O)C2CCCN(C(C)=O)C2)cs1 (configuration not stated) | -90.8%
CCCN(C(=O)c1ccccn1)c1nc2c(s1)CCc1c-2cnn1C | 63.1%
Cn1ncc2c1NC(=O)CC2c1c(Cl)cccc1Cl (configuration not stated) | 25.1%
COc1ccc(C(=O)NCc2ccco2)nn1 | 9.4%
COCCn1c2c(ccc1=O)CCN(C(=O)NC1CC1)CC2 | -3.26%
CCOC1COC2(CCN(Cc3cccc(C#N)c3)CC2)C1 (configuration not stated) | 29.7%
O=C(c1ccsc1)N1CCC(Nc2cccnn2)CC1 | -85%
O=C(C1CCCO1)N1C[C@@H]2CCN(c3cnccn3)C[C@@H]2C1 (some centres not stated) | 28.4%
CC(C)c1n[nH]c(C(=O)NC(C)c2ccncc2)c1Br (configuration not stated) | -9.76%
C/C=C(\C)CN1C[C@H](NC(=O)c2cnc(O)cn2)C[C@H]1C(=O)NCC | -7.17%
CCNc1ncc(CN2C[C@@H]3CC[C@H]2CN(C(=O)C2CCC2)C3)cn1 | 60.4%
CCN1CCN(c2nsc(-c3cccnc3)c2C#N)CC1 | 36.6%
CC(C)S(=O)(=O)N1CCN(C(=O)c2cnn(C)c2Cl)CC1 | 19.845%
Cc1cccc(-n2ncc(C(=O)NCC3CCS(=O)(=O)C3)c2C)c1 (configuration not stated) | -33.9%

SMILES | INHIBITION
Cc1nc(CN2CCN(C(=O)COCc3ccccc3)CC2)no1 | 4.2%
CCN(Cc1ccoc1)c1ncc(S(N)(=O)=O)s1 | 20.8%
Cc1ccc(S(=O)(=O)NC(CO)CC(C)C)cc1N(C)C (configuration not stated) | 31.7%
CCOCCCn1c(NC(=O)c2cnc(C)cn2)nc2ccccc21 | -96.9%
CN(C)c1cc(C2CCCN(S(=O)(=O)c3cn(C)cn3)C2)ccn1 (configuration not stated) | -44.2%
CC(c1ccco1)N(C(=O)CNc1ccc(C#N)cc1)C1CC1 (configuration not stated) | 21.5%
COCCNC(=O)Nc1ccc(F)c(C(N)=O)c1 | 39.8%
O=S(=O)(NC[C@]12COC[C@H]1CN(CCc1ccccc1)C2)C1CC1 | 24.9%
COc1c(C2CCCN2c2ncnc3sccc23)c(C)nn1C (configuration not stated) | 40%
C=C/C=c1\c(=C/C)oc2c(NCc3ccccc3)nc(C)nc12 | 68%
CN1CCC(CNC(=O)NCc2ccc(F)cc2)CC1 | -33%
COC(C)(C)CNC(=O)N1CCCC1c1c(C)n[nH]c1C (configuration not stated) | 82.2%
CC(=O)N1CCN(CCCOc2ccccc2F)CC(C(N)=O)C1 (configuration not stated) | 46%
CCS(=O)(=O)N1CCCc2ccc(NC(=O)Cc3ccc(F)cc3)cc21 | 56.1%
CCOCc1cc(CNC2CCCc3c2cnn3CC)ccc1OC (configuration not stated) | 33.8%
O=C(CN1CCCCC1Cn1cncn1)Nc1ccncc1 (configuration not stated) | 23.2%
O=C(NCCCc1nc(=O)[nH][nH]1)Nc1ccc(Cl)cc1 | 23.9%
CC(=O)c1ccc(OCC(=O)c2cccn2C)cc1 | -175%
Cc1cccc(C(=O)NCc2cccnc2N(C)C)n1 | 35.6%
CC(C)(C)n1nc(C2CC2)cc1C(=O)NC1CCN(CC(N)=O)CC1 | 56%
CN(Cc1nc(N)c2ccccc2n1)CC1CCCN1c1cccnn1 (configuration not stated) | 11.8%
CN(C1CCCCC1)S(=O)(=O)N1CCN(Cc2ccco2)CC1 | 40%
CN1CCCC(CCC(=O)N2CCc3onc(C(=O)N(C)C)c3C2)C1 (configuration not stated) | 12%
Cc1noc(C)c1CN1CCC2(CC1)C(c1ccccc1)CC(=O)N2C (configuration not stated) | 42.1%

SMILES | INHIBITION
CC(C)Nc1ncnc2c1CCN(C(=O)[C@H]1CCCO1)CC2 | -12.2%
CSc1ccc(NCc2csc(C)n2)cc1F | -35%
CCS(=O)(=O)N1CCC2(CCN(Cc3cccc(OC)c3)CC2)CC1 | 34.6%
CCC(C)(NCC(=O)Nc1nc(C)cs1)c1nc(C)cs1 (configuration not stated) | 12.2%
CC(C)(C)C(=O)N1CCC(c2cnc(-c3cn[nH]c3)cn2)CC1 | 3.62%
Cc1nccc(NCc2cncc3c2CCN(CC2CCOC2)C3)n1 (configuration not stated) | 91.9%
CO[C@@H]1CC[C@@H](NC(=O)c2ccc(OCCN3CCCC3)cc2)[C@H]1O | 34.25%
CS(=O)(=O)CCn1ccc(NC(=O)CCc2cccc(F)c2)n1 | 13.8%
Cc1cccc(CN2C[C@@H](C)[C@@]3(CCN(CC(=O)N(C)C)C3=O)C2)c1 | 2.58%
O=C(C1CCOC1)N1C[C@H]2CN(c3ccccc3)C(=O)[C@H]2C1 (some centres not stated) | 52.6%
Cc1csc(C(C)(C)NCc2ncc(-c3ccccc3)o2)n1 | -20.3%
O=C1NC2(CCN(C(=O)Cc3ccsc3)CC2)CC1c1ccccc1 (configuration not stated) | -4.88%
CCC(=O)N1CCN(C(=O)NCCOc2ccc3c(c2)CCC3)CC1 | 30.2%
c1nc2c(c(N3CCOC(Cn4cncn4)C3)n1)CCC2 (configuration not stated) | -26.9%
c1ccc(OCCCN2CCOC(CNc3cccnn3)C2)cc1 (configuration not stated) | -65.3%
COCC(=O)N1CCCC2(CCN(c3cncnc3)C2=O)C1 (configuration not stated) | 25.2%
O=C(Nc1ccc2c(c1)OCO2)N1CCN(CCc2ccccc2)CC1 | 60.9%
CC(NCc1ccc(Cl)o1)c1nnc2n1CCCC2 (configuration not stated) | 15.1%
Cn1cc(CNCC2(N3CCCCC3)Cc3ccccc3C2)cn1 | 78.1%
CS(=O)(=O)NCCCNC(=O)NCc1ccccc1 | -40.2%
CN(CC(=O)NC1CCOCC1)C1CCCN(c2cccnn2)C1 (configuration not stated) | 26.5%
NC(=O)Nc1ccc(C(=O)NCCn2cccc2)cc1 | 57.1%
Cn1nc(C(=O)N2CC(Oc3nc4c(Cl)cccc4s3)C2)ccc1=O | 29.6%
O=C(c1ccnnc1)N1C[C@H]2CCC[C@@]2(COCc2ccccn2)C1 | 31.1%
